The term inhibition denotes the relative decrease from the control value, in per cent.

Experiment [1] has as its target MAP/microtubule affinity-regulating kinase 3 (Homo sapiens) (UniProt P27448). The note with it: at 1 µM.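 Also: reported values are averaged percent inhibition of MARK3.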
Experiment [2] has as its target T1, MAP/microtubule affinity-regulating kinase 4 (Homo sapiens) (UniProt Q96L34).
T1 sequence (whole entry): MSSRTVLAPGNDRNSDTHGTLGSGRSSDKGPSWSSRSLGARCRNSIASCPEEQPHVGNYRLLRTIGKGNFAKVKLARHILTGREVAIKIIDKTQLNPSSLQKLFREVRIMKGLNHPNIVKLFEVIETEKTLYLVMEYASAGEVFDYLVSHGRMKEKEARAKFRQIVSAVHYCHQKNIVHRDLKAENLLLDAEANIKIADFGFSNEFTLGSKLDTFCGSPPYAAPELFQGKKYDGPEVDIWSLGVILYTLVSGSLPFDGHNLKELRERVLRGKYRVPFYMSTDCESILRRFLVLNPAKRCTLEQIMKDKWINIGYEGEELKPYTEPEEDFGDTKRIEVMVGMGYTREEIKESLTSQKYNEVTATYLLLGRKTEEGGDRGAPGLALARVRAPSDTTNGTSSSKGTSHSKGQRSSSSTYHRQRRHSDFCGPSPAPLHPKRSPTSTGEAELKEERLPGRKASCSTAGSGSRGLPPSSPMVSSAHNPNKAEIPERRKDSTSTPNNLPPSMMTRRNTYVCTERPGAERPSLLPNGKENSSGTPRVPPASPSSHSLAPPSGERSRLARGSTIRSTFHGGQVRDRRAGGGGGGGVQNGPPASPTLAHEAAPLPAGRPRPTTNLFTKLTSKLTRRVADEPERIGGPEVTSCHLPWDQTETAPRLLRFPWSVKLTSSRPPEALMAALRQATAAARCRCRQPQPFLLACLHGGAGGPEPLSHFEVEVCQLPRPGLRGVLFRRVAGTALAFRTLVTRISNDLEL
The note with it: at 0.1 µM.

Experiment [3] has as its target T1, MAP/microtubule affinity-regulating kinase 4 (Homo sapiens). Conditions: at 1 µM.
Experiment [4] deals with Maternal embryonic leucine zipper kinase (Homo sapiens) (UniProt Q14680). The note with it: at 0.1 µM.
For experiment [5] the target is unchanged. The note with it: at 1 µM.
For experiment [6], the target named is MAP kinase-interacting serine/threonine-protein kinase 1 (Homo sapiens) (UniProt Q9BUB5). The note with it: at 0.1 µM.
Experiment [7] has the same target. Conditions: at 1 µM.
Experiment [8] deals with MAP kinase-interacting serine/threonine-protein kinase 2 (Homo sapiens) (UniProt Q9HBH9). Conditions: at 0.1 µM.
For experiment [9] the target is unchanged. Conditions: at 1 µM.
For experiment [10], the target named is Serine/threonine-protein kinase MARK2 (Homo sapiens) (UniProt Q7KZI7). The note with it: at 0.1 µM.
For experiment [11] the target is unchanged. Conditions: at 1 µM.
The target in experiment [12] is PAS domain-containing serine/threonine-protein kinase (Homo sapiens) (UniProt Q96RG2). The note with it: at 0.1 µM.
Experiment [13] shares this target. The note with it: at 1 µM.
Experiment [14] deals with Phosphorylase b kinase gamma catalytic chain, skeletal muscle/heart isoform (Homo sapiens) (UniProt Q16816). Conditions: at 0.1 µM.
Experiment [15] has the same target. The note with it: at 1 µM.
For experiment [16], the target named is T2, Phosphorylase b kinase gamma catalytic chain, liver/testis isoform (Homo sapiens) (UniProt P15735).
T2 sequence (whole entry): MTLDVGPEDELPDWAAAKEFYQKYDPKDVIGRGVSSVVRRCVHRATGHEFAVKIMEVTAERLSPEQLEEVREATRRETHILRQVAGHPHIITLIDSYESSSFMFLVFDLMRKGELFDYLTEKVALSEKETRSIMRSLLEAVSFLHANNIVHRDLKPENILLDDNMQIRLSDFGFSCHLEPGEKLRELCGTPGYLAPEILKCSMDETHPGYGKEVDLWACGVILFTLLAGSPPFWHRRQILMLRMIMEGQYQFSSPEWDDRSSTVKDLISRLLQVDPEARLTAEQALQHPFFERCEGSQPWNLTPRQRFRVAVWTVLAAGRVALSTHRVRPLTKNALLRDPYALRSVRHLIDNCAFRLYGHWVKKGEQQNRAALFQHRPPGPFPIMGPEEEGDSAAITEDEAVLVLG
Conditions: at 0.1 µM.

For experiment [17], the target named is T2, Phosphorylase b kinase gamma catalytic chain, liver/testis isoform (Homo sapiens). The note with it: at 1 µM.
The target of experiment [18] is Serine/threonine-protein kinase pim-1 (Homo sapiens) (UniProt P11309). Conditions: at 0.1 µM.
The target is the same in experiment [19]. The note with it: at 1 µM.
The target of experiment [20] is Serine/threonine-protein kinase pim-2 (Homo sapiens) (UniProt Q9P1W9). Conditions: at 0.1 µM.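 Also: reported value is the mean percent inhibition of PIM2, measured in the GSK PKIS kinase inhibitor set screen.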

SMILES strings stand for the structures.

Sequence of MAP/microtubule affinity-regulating kinase 3 (Homo sapiens) (P27448 whole entry, looked up): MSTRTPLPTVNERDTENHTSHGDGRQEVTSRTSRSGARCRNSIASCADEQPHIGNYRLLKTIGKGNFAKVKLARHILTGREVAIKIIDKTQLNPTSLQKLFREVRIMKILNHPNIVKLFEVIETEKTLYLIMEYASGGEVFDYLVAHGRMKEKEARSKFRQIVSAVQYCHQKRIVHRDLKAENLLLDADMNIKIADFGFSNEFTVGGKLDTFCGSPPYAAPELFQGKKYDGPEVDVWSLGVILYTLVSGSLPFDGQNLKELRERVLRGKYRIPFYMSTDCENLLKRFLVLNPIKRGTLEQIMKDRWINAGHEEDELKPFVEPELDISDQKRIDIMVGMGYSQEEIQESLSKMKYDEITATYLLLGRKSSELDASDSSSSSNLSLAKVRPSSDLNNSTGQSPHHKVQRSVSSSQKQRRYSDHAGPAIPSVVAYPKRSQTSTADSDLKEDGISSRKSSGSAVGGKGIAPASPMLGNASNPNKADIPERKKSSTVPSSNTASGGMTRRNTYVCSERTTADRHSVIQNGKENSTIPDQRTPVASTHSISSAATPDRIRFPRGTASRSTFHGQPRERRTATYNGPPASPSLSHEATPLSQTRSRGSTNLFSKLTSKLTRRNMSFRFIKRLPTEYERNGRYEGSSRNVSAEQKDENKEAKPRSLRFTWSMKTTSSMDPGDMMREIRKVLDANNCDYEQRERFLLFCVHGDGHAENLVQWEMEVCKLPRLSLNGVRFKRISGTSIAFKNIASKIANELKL
Sequence of PAS domain-containing serine/threonine-protein kinase (Homo sapiens) (Q96RG2 whole entry, the tested form may be a part): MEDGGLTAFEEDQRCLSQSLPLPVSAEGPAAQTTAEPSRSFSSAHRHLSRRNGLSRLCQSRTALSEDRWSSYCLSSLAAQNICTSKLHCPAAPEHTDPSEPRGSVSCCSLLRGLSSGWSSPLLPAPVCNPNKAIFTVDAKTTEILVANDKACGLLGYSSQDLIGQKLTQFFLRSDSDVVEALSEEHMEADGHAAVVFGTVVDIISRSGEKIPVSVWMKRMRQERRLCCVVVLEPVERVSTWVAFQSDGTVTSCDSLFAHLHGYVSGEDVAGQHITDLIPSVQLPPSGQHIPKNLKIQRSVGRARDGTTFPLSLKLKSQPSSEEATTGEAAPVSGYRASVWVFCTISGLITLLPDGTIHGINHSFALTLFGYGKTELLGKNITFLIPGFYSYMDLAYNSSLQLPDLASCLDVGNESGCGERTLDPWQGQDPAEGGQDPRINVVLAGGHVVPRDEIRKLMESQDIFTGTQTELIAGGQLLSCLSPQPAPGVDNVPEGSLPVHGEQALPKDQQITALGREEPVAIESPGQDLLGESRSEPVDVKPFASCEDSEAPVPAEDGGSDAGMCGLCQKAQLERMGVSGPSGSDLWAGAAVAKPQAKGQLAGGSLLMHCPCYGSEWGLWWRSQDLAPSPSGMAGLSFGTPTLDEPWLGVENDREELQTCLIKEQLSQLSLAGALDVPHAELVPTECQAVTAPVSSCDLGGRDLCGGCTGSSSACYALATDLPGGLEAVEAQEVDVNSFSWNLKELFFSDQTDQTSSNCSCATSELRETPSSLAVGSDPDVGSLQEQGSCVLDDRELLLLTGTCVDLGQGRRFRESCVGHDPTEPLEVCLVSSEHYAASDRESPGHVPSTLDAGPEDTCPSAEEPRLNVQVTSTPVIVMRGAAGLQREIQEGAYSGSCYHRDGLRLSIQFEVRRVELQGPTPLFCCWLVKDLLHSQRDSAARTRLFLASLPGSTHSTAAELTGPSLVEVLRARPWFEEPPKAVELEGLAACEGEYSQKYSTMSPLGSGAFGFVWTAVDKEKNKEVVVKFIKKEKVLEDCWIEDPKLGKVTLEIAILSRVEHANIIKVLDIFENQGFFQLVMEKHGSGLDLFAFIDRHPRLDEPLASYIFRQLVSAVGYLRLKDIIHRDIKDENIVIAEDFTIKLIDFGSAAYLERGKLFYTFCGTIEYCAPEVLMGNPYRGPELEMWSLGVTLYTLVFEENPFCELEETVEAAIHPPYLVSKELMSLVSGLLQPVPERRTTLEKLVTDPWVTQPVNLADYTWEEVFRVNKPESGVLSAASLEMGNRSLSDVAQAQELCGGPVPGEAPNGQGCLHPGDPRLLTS
Sequence of MAP kinase-interacting serine/threonine-protein kinase 1 (Homo sapiens) (Q9BUB5 whole entry, looked up): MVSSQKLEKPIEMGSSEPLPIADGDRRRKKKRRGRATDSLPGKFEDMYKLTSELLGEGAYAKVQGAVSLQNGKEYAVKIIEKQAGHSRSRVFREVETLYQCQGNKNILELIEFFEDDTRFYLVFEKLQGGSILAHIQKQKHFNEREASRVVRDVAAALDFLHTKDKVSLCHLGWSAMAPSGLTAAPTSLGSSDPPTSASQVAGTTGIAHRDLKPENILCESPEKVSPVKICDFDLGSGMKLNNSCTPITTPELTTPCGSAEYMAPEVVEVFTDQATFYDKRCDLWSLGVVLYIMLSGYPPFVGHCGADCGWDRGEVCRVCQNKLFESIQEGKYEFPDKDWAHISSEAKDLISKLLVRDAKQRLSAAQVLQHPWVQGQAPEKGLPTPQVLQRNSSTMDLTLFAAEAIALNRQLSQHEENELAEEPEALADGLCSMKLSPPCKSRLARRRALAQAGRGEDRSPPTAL
Sequence of Serine/threonine-protein kinase pim-2 (Homo sapiens) (Q9P1W9 whole entry, looked up): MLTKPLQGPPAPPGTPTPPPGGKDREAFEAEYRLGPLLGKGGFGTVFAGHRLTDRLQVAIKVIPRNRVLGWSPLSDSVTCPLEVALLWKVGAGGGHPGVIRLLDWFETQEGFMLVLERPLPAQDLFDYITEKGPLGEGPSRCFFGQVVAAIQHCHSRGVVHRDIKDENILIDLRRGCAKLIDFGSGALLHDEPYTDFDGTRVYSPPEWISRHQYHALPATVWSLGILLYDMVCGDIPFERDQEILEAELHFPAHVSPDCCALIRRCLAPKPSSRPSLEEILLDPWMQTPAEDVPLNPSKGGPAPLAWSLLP
Sequence of Serine/threonine-protein kinase pim-1 (Homo sapiens) (P11309 whole entry, looked up): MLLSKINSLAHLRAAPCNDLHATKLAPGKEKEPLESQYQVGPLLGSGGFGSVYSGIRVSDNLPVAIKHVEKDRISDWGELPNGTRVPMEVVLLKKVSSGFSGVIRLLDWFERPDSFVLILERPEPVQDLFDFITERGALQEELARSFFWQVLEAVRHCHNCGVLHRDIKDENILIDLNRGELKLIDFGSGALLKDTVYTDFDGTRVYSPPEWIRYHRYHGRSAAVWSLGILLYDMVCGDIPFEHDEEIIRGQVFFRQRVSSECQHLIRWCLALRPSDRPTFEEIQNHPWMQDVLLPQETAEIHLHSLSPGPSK
Sequence of Serine/threonine-protein kinase MARK2 (Homo sapiens) (Q7KZI7 whole entry): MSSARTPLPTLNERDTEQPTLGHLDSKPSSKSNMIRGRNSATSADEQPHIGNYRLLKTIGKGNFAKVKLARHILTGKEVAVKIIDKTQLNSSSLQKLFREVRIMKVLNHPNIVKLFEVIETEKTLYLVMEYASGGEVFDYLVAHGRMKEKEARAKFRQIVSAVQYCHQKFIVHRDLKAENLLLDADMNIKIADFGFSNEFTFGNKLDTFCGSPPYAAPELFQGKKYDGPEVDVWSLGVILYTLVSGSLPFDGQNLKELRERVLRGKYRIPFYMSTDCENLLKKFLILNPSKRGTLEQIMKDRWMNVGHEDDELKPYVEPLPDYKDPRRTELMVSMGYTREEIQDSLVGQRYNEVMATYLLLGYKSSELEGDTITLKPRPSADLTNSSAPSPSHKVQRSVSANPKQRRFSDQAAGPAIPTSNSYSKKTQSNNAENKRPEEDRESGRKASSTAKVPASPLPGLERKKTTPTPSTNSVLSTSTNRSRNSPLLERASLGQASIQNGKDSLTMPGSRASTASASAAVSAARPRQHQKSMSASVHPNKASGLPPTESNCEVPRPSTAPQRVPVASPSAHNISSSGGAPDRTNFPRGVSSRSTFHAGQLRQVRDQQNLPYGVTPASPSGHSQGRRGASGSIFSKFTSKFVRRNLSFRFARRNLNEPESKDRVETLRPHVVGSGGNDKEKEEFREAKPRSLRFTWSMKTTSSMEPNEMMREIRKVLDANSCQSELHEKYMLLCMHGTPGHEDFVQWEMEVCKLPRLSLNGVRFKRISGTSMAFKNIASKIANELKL
Sequence of MAP kinase-interacting serine/threonine-protein kinase 2 (Homo sapiens) (Q9HBH9 whole entry, looked up): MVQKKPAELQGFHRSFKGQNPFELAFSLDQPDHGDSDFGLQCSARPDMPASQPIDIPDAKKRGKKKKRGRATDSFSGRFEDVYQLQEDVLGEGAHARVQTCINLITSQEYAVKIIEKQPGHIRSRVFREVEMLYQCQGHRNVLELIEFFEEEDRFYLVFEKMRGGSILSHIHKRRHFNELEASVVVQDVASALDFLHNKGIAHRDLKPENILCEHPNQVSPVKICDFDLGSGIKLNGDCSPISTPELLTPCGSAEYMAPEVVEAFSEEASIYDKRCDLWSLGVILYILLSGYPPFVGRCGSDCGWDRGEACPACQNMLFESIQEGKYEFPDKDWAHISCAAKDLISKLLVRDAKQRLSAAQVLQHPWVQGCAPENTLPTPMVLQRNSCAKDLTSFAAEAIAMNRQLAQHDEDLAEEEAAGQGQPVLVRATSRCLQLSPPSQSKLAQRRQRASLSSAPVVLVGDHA
Sequence of Phosphorylase b kinase gamma catalytic chain, skeletal muscle/heart isoform (Homo sapiens) (Q16816 whole entry, looked up, canonical isoform): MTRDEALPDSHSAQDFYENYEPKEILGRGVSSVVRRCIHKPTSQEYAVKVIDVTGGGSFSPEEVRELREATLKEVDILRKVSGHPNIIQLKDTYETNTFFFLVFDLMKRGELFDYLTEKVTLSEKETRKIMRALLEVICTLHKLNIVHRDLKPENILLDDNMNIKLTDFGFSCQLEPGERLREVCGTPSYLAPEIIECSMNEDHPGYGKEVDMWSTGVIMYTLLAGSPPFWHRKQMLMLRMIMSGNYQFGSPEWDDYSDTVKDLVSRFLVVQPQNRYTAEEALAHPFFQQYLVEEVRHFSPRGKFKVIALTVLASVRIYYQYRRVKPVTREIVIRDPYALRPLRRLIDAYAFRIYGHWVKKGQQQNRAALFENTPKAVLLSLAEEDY

In the case of `COc1cccc(-n2nc(C)c3c(N/N=C(\C)c4ccncc4)ncnc32)c1`, the inhibition is 0.26% in [1]; -0.19% in [2]; -0.43% in experiment [3]; -0.32% in [4]; 1.96% in experiment [5]; 0.47% in experiment [6]. Besides, the inhibition was 1.1% in [7]; -0.51% in [8]; 0.76% in experiment [9]; -0.2% in [10]; 0.88% in experiment [11]; 1.38% in [12]. Besides, the inhibition in experiment [13] was 0.57%; in experiment [14], 0.48%; in experiment [15] it was 2.64%; in [16], 0.83%; in experiment [17] it was 0.29%; in [18] it was -0.49%. Also, the inhibition in [19] is 0.18%; in experiment [20], -0.5%.
`Nc1ccc(C#Cc2cncnc2Nc2ccc(OCc3cccc(F)c3)c(Cl)c2)cc1`: the inhibition is 2.52% in [1]; 2.36% in experiment [2]; 1.95% in [3]; 2.97% in [4]; 1.48% in experiment [5]; 2.04% in experiment [6]. For the same molecule, the inhibition was 10.7% in [7]; 0.63% in experiment [8]; 7.26% in [9]; -0.22% in experiment [10]; 0.46% in [11]; 1.09% in [12]. The inhibition is 1.56% in experiment [13]; 4.22% in [14]; 2.49% in [15]; 3.68% in experiment [16]; 4.32% in [17]; 0.21% in experiment [18]. The figures for the inhibition in experiment [19] and in [20] were 1.21% and 0.43%, respectively.
In the case of `COC(=O)Nc1nc2cc(Oc3ccc(NC(=O)Nc4cccc(Br)c4)cc3)ccc2[nH]1`, the inhibition in experiment [1] worked out at 1.7%; in experiment [2] it was 0.25%; in [3] it was 1.17%; in experiment [4], 2.93%; in experiment [5] it was 4.7%; in experiment [6] it was 4.77%. Moreover, the inhibition is 8.85% in experiment [7]; 1.96% in experiment [8]; 4.55% in experiment [9]; -0.39% in experiment [10]; 0.27% in [11]; 0.17% in [12]. In addition, the inhibition in experiment [13] is 1.67%; in experiment [14], 3.04%; in experiment [15] it was 4.55%; in experiment [16], 3.62%; in experiment [17] it was 2.45%; in experiment [18], -0.51%. For the same molecule, the inhibition in [19] is 0.21%; in [20], -0.42%.
For `COC(=O)c1cncc(/C=C/c2c(C)cc(O)cc2C)c1`, the inhibition was found to be 2.01% in [1]; 0.01% in experiment [2]; 0.82% in experiment [3]; 2.47% in experiment [4]; 5.13% in experiment [5]; 4.41% in experiment [6]. Besides, the inhibition is 25.6% in [7]; 3.34% in [8]; 16.1% in experiment [9]; 0.36% in experiment [10]; -0.07% in experiment [11]; -0.51% in experiment [12]. Further, the inhibition was 1.51% in experiment [13]; 1.77% in experiment [14]; 4.16% in experiment [15]; 4.23% in experiment [16]; 6.97% in [17]; 1.57% in experiment [18]. The inhibition in [19] is 1.55%; in experiment [20] it was -0.56%.
`CCOc1nccc2c1nc(-c1nonc1N)n2CC`: the inhibition in [1] came to 9.66%; in experiment [2] it was 1.03%; in experiment [3], 5.45%; in experiment [4] it was 3.16%; in experiment [5], 5.63%; in experiment [6], 3.48%. Moreover, the inhibition in experiment [7] was found to be 9.35%; in experiment [8], 3.06%; in experiment [9], 6.16%; in [10], 1.34%; in [11], 1.46%; in experiment [12], 1.66%. Further, the inhibition turned out to be 5.36% in experiment [13]; 3.39% in [14]; 5.97% in experiment [15]; 4.34% in experiment [16]; 9.55% in experiment [17]; 0.76% in experiment [18]. In addition, the figures for the inhibition in [19] and in [20] were 2.04% and 0.25%, respectively.
Turning to `CCS(=O)(=O)c1ccc(OC)c(Nc2nccc(N(C)c3ccc4c(C)n[nH]c4c3)n2)c1`, the inhibition in experiment [1] is 3.79%; in [2], 2.78%; in experiment [3] it was 3.51%; in [4], 3.25%; in [5] it was 6.92%; in experiment [6] it was 3.05%. For the same molecule, the inhibition in experiment [7] was 3.58%; in experiment [8], 0.35%; in experiment [9], 3.48%; in [10], 0.55%; in [11], 3.54%; in experiment [12] it was -0.44%. Moreover, the inhibition in experiment [13] was 0.34%; in experiment [14], 6.38%; in experiment [15] it was 6.76%; in experiment [16] it was 6.39%; in experiment [17], 4.62%; in experiment [18], 1.18%. Besides, the figures for the inhibition in experiment [19] and in experiment [20] were 1.44% and 0.05%, respectively.

Source of the values: ChEMBL document CHEMBL1961873, “Compounds: GSK PKIS; Assays: Nanosyn kinase panel” (2012).
